According to PubChem BioAssay AID624169 (The Scripps Research Institute Molecular Screening Center, 2012):
In all, about 360,000 compounds went through this assay and about 2,400 (0.67%) were called active. What follows is part of a selection rich in actives, with near analogues and random picks from the rest. A number with no mark means an inactive call.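 How the source made its calls: active means activation above a run cutoff, the mean activation of all tested compounds plus 3 SD (cut at about 14% in these data); inactive means the rest.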

Each compound was assayed against 5-hydroxytryptamine receptor 2A (Mus musculus) (UniProt P35363) (assay: activation of mouse 5-HT2A receptor – cell-based, luminescence, primary screen (AID 624169;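 further: 0% = plate median of compound wells and 100% = 30 µM serotonin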)). Conditions: CHO-K1 mHTR2A beta-arrestin complementation, at 7.6 µM, stronger effect = higher value, percent of 30 µM serotonin response.
5-hydroxytryptamine receptor 2A (Mus musculus), sequence (P35363 whole entry, looked up): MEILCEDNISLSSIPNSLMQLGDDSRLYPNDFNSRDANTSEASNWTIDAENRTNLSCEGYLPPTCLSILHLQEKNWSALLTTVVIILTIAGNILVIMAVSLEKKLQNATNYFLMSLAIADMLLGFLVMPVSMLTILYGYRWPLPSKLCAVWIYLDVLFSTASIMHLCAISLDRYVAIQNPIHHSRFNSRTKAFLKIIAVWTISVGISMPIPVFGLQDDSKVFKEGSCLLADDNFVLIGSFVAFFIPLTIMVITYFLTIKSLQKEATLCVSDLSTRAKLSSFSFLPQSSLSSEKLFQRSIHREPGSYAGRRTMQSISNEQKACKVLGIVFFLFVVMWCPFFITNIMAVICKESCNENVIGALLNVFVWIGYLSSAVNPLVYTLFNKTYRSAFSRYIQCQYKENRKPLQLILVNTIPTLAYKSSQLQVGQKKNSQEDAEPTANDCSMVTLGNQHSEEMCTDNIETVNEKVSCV

| SMILES | activation |
| --- | --- |
| Cc1ccc2cc(CCNC(=O)c3ccc4c(c3)OCO4)c(=O)[nH]c2c1 | 5.29% |
| CC(=O)c1sc(NC(=O)CCN2C(=O)C3CC=CCC3C2=O)nc1-c1ccccc1 (stereo unspecified) | -2.19% |
| CC(C)c1csc(CN2CCC(CO)(Cc3ccccc3)CC2)n1 | -5.03% |
| NNc1cccc(C=Cc2ccccc2)cc1=O | 15.7% (active) |
| COC(=O)c1ccccc1OCC(=O)N1CCN(c2ccc(Cl)cc2)CC1 | 3.93% |
| CCOC(=O)c1cc(-c2sc(NC(=O)c3ccccc3)nc2C)n(Cc2ccccc2)n1 | -1.51% |
| CC(=O)c1ccc(OCCCC(=O)Nc2ccc(C)c(S(=O)(=O)N3CCOCC3)c2)cc1 | 4.29% |
| COC(=O)CSc1nnc(-c2cccnc2)o1 | 1.04% |
| COc1ccc(C2/C(=C(/O)c3ccccc3)C(=O)C(=O)N2c2ncccn2)cc1OC (stereo unspecified) | -1.25% |
| COc1ccc(C2c3[nH]c4ccccc4c3C[C@H]3C(=O)N(CC(C)C)CC(=O)N23)c(OC)c1 (stereo partly specified) | 26.6% (active) |
| CCOc1cc(CN2CCCC(CO)(Cc3ccc(F)cc3F)C2)ccc1OC (stereo unspecified) | -5.38% |
| Cc1cccc(CN2CCN(C3CN(Cc4cn(Cc5ccccc5F)nn4)S(=O)(=O)C3)CC2)c1 (stereo unspecified) | 7.98% |
| CCn1cc(-c2cc(C(=O)O)on2)c(C)n1 | 0.66% |
| O=C1C=C(c2cccc(Cl)c2)C[C@@H](c2ccc(F)cc2)C1 | -0.66% |
| COc1ccccc1-c1nn(Cc2ccccc2)cc1C(=O)N1CCN(c2ncccn2)CC1 | 11.3% |
| COc1ccc(/C=N/Nc2ccccc2C(=O)O)cc1 | 15.9% (active) |
| Brc1cc(Br)c(Oc2cc(Br)c(Br)cc2Br)cc1Br | 4.05% |
| CCCNC(=O)CCn1nc(-c2ccccc2)c2ccccc2c1=O | 5.25% |
| COC(=O)[C@@]1(Cc2ccc(F)cc2)[C@H]2c3cc(C(=O)N4CCCC4)n(C[C@H](O)CO)c3C[C@H]2CN1C(=O)c1ccccc1 | 3.75% |

| SMILES | activation |
| --- | --- |
| CCNC(=O)c1cc2c(c(-c3cccc(-c4cncnc4)c3)n1)[C@H](CCO)N(C(C)=O)C2 | -0.81% |
| O=C(Cc1ccsc1)N1CCN(S(=O)(=O)c2cc(C(F)(F)F)cc(C(F)(F)F)c2)CC1 | 16.3% (active) |
| Cc1ccc(NC(=O)CCOc2ccccc2)cc1S(=O)(=O)Nc1ccccc1Cl | 15.2% (active) |
| CN(c1ccccc1)S(=O)(=O)c1ccc(C(=O)N2CCN(c3ccccc3Cl)CC2)cc1 | -7.83% |
| Cc1ccc2[nH]cc(CCCN3C(=O)c4ccccc4C3=O)c2c1 | -2.51% |
| O=C(c1ccc(Br)o1)N1CCN(CCOc2ccccc2)CC1 | -0.54% |
| CCOc1cc(C(=O)OCC(=O)Nc2cccc(C)c2)ccc1OCC(=O)N1CCOCC1 | -2.12% |
| O=C(OCC(=O)N1CCOCC1)c1ccc(N2CCOCC2)c([N+](=O)[O-])c1 | -5.4% |
| COC(=O)c1ccc(CSc2nnc(NC(C)C)s2)cc1 | 16% (active) |
| CCOCCCN1C(=O)C2C(C(=O)Nc3ccc(OCC)cc3)C3C=CC2(O3)C1C(=O)NC1CCCCC1 (stereo unspecified) | 6.26% |
| O=C(c1cc2ccccc2o1)N1CCN(Cc2ccccc2)CC1 | -4.53% |
| Cc1ccc(C(=O)Nc2ccccc2-c2ccccc2)cc1S(=O)(=O)Nc1ccccc1 | 5.68% |
| CCCOc1ccc(Cl)cc1Nc1nc(NCCO)nc(N2CCCC2)n1 | 0.98% |
| OC(COc1ccc(F)cc1Cl)CN1CCc2ccccc2C1 (stereo unspecified) | -18.7% |
| COc1ccc(NS(=O)(=O)c2cc(NC(=O)CC(=O)c3ccc([N+](=O)[O-])cc3)ccc2C)cc1 | -2.57% |
| CCOC(=O)c1cccc(NC(=O)C2CCCN(S(=O)(=O)c3cnc[nH]3)C2)c1 (stereo unspecified) | 9.95% |
| O=C(O)c1ccc(S(=O)(=O)N2CCC(Cc3ccccc3)CC2)cc1 | 22.2% (active) |
| Cc1ccc(CC2(C)C(=O)Nc3ccc(OC(F)(F)F)cc32)cc1 (stereo unspecified) | -3.94% |
| CN(C)C(=O)c1nc2ccc(Cl)cn2c1CN1CCN(c2ncccn2)CC1 | 1.37% |

| SMILES | activation |
| --- | --- |
| CCOC(=O)c1cccc(NC(=O)CN(c2ccc(C)cc2)S(=O)(=O)c2c(C)noc2C)c1 | 4.56% |
| CCNC(=S)N(CCc1c(C)[nH]c2ccc(C)cc12)Cc1ccco1 | -4.57% |
| COC(=O)c1ccc(S(=O)(=O)NCc2ccccc2)n1C | -2.3% |
| O=C(NCc1ccco1)/C(=C/c1ccco1)NC(=O)c1ccccc1 | 2.71% |
| Cc1ccccc1CN1CCC(C(=O)Nc2ccc(Oc3cccnc3)cc2)CC1 | -1.91% |
| COc1cc(NC(=O)COC(=O)c2cc(S(=O)(=O)N3CCOCC3)ccc2F)cc(OC)c1 | 2.06% |
| Cc1ccc(C(NC(=O)C2CCN(CCOc3ccc(Cl)cc3Cl)CC2)c2ccccn2)cc1 (stereo unspecified) | -3.52% |
| O=C(c1ccc(NS(=O)(=O)c2ccc3[nH]c(=O)[nH]c3c2)cc1)N1CCCCC1 | 2.95% |
| CCCOc1ccc(Cc2c(O)nc(N)[nH]c2=O)cc1C | 2.5% |
| Cc1[nH]c2ccccc2c1CCN(Cc1cccs1)C(=S)NC(C)(C)C | 24.1% (active) |
| O=C(c1ccco1)N1CCN(CCOc2ccccc2)CC1 | 16.4% (active) |
| O=C1Cc2cc(S(=O)(=O)Nc3cccc(F)c3)ccc2N1 | -4.43% |
| COc1ccccc1CNC(=O)Cn1c(=O)oc2cc(Cl)ccc21 | -2.35% |
| COc1ccccc1N1CC(C(=O)NCCN2C(=O)S/C(=C\c3cccnc3)C2=O)CC1=O (stereo unspecified) | -0.83% |
| CCn1cc(C(=O)N2CC=C(c3ccccc3)CC2)c(=O)c2ccc(C)nc21 | -3.76% |
| Cc1cc(C(=O)NNS(=O)(=O)c2ccccc2C(F)(F)F)nn1C(C)(C)C | -0.74% |
| Cc1cccc(CN2CCN(C3CN(Cc4ccccc4)S(=O)(=O)C3)CC2)c1 (stereo unspecified) | 20.9% (active) |
| Cc1ccc2c(c1)NCC(C(=O)NC1CCC(C)CC1)O2 (stereo unspecified) | 16.6% (active) |
